Source: PubChem BioAssay (National Center for Advancing Translational Sciences (NCATS))
Most compounds without a hit are left out; they make up all but 9.4% or so of the library.
Pf growth 96h: inhibits malaria parasite growth, 96 h; P. falciparum luciferase reporter growth, 96 h; 6.9% of 320,000 active; AID 504834; Potency, µM (titrated, usually from 28.7 µM), for inactives: at the top dose activity change, negative = inhibition, actives largely listed as inhibitors; note: % is set by controls: 0 for no effect and ±100 for the full control effect
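Readout is luminescence from an integrated firefly luciferase in P. falciparum. Red cells, 2% hematocrit and 0.05% parasitemia final, were cultured with compound through two parasite generations (96 hours) at 37 C, 5% CO2.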
Pf growth 48h: P. falciparum growth inhibition at 48 hours (one generation). P. falciparum luciferase growth in erythrocytes, 48 h. Potency, µM (highest dose often 28.7 µM), without a hit: at the highest dose activity change, negative = inhibition, actives largely listed as inhibitors. 5.9% of 310,000 active; note: % is set by controls: 0 for no effect and ±100 for the full control effect
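Cell-based growth assay: transgenic P. falciparum expressing firefly luciferase, cultured in red cells within RPMI 1640 containing 0.5% w/v Albumax, 24 mM bicarbonate and gentamycin. A drop in luciferase activity indicates inhibition.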
SARS PLP yeast: SARS-CoV PLP inhibition in yeast | S. cerevisiae expressing SARS-CoV PLpro, growth rescue | Potency, µM (highest dose often 32.9 µM), inactives show at the highest dose activity, positive = growth rescue, most hits filed as activators | 0.19% of 330,000 active | AID 485353; calls by dose curve; note: 0% is about no effect; nearly all actives have a fitted effect of over 55% in size
AMA1 RON2 block: AMA1-RON2 (P. falciparum) interaction inhibition | Potency, µM (titrated, usually from 58.2 µM), for inactives: top-dose activity change, negative = inhibition, hits mostly inhibitors | AID 720542 | AlphaScreen AMA1-biotinylated RON2 peptide binding | 0.2% of 360,000 active;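 note: 0% = vehicle wells and -100% = peptide control; nearly all actives have a fitted effect of over 45% in size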
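AMA1 (3D7) with his tag at 25 nM final met compounds first, then biotinylated RON2 peptide at 25 nM; detection used donor plus acceptor beads, 10 µg/mL apiece, read by AlphaScreen after 30 min at room temperature.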
Starred values were filed as active, the others as inactive; ? = inconclusive; · = not tested or not shown; [ ] = dose if it differs, or a comment. Unless noted, calls come from the whole dose curve; as a rule, active = well fitted curve in the direction sought with a large enough effect; inconclusive = small, poorly fitted or top-dose-only effect, or another doubt; inactive = no such curve, though single readings can be large; an effect the other way counts as inactive or inconclusive. Potency is the fitted concentration of half-maximal effect.

SMILES | Pf growth 96h | Pf growth 48h | SARS PLP yeast | AMA1 RON2 block
COc1ccc(C(=O)Nc2ccnn2C2CCN(C(C)CSC)CC2)cc1 (configuration not stated) | 2.9µM* | 14% | 5% | 1%
Cc1cccc(C)c1NS(=O)(=O)c1cc2c3c(c1)CC(=O)N3CCC2 | ? | 9.3µM* | 15% | 8%
O=C(Cc1cccs1)Nc1nnc(COc2ccccc2)s1 | · | · | · | 2%
Cc1cc(C)cc(Nc2nc(-c3ccc(S(=O)(=O)N4CCCC4)cc3)cs2)c1 | 6% | ? | 9% | -11%
CCn1nc(C)c(/C=N/NC(=O)CSc2ccccn2)c1C | 15% | 32% | 1% | -13%
O=C(CN1c2cccc3cccc(c23)S1(=O)=O)NCc1ccccc1Cl | · | · | · | 7%
Oc1cccc2ccc(Nc3ccccn3)nc12 | · | 0.37µM* | -22% | -89%
CSc1nnc(Cn2c(=O)sc3ccccc32)n1C | ? | -3% | 12% | 7%
CCCn1c(CC)nc([N+](=O)[O-])c1Sc1ncn[nH]1 | · | · | · | 11%
CCOC(=O)c1cnn(-c2nc(C)nc3sc4c(c23)CCC4)c1N | -23% | 14% | -7% | ·
O=C(CSc1nnc(CNC(=O)c2ccc(F)cc2)o1)NCCc1ccccc1 | 43% | -1% | -2% | -5%
Cc1ccc(NS(=O)(=O)c2cc(C(=O)N3CCc4ccccc4C3)ccc2Cl)cc1 | -21% | 2% | -5% | 0%
CC(=O)Nc1ccc(NC(=O)CSc2nc3c([nH]c4ccccc43)c(=O)n2-c2ccccc2F)cc1 | ? | -18% | -2% | -5%
CC(C)c1nc(C(=O)N2CCCC(N3CCN(c4cccc(Cl)c4)CC3)C2)cs1 (configuration not stated) | 3.7µM* | ? | -2% | -3%
Cc1c(/C(O)=C2\C(=O)C(=O)N(CCN(C)C)C2c2ccccc2)cnn1-c1ccccc1 (configuration not stated) | 202% | 131% | 1% | -12%
Cc1ccn(CC(=O)N2CCCC(N3CCN(c4ccccc4F)CC3)C2)n1 (configuration not stated) | 13µM* | 11% | -4% | -15%
C/C(=N\Nc1ccc(S(=O)(=O)Nc2ccc(Cl)cc2)cc1[N+](=O)[O-])c1ccc(N2CCOCC2)cc1 | 4.1µM* | ? | 10% | -27%
COc1ccc(N(CC(=O)NC2CCCC2)C(=O)Cn2nnc(-c3ccc(F)cc3)n2)cc1OC | -17% | ? | ? | 18%
O=C(NCc1ccc(F)cc1)c1cc2c(s1)CS(=O)(=O)C2 | 6.6µM* | 2% | 8% | -7%
COc1cc(C2C(C(=O)N3CCOCC3)=C(C)NC3=C2C(=O)CCC3)ccc1OC(C)=O (configuration not stated) | · | -16% | -2% | 1%
O=C(c1cccc(N2C(=O)C3CC=CCC3C2=O)c1)N1CCN(c2ccccc2)CC1 (configuration not stated) | ? | 12µM* | 4% | 4%
CCC(c1nnnn1C(C)(C)CC)N(CCN1CCOCC1)Cc1cc2cc(C)ccc2[nH]c1=O (configuration not stated) | ? | · | 4% | 4%
CC(C)Oc1ccc(-c2cc(C(=O)NCCN3CCOCC3)c3ccccc3n2)cc1 | 31% | 2.3µM* | -9% | 4%
COc1ccc(-c2cc(C(F)F)n3ncc(C(=O)Nc4c(C)n(C)n(-c5ccccc5)c4=O)c3n2)cc1 | 18% | ? | 0% | -6%
COCCN1CCN(c2cc(-c3ccccc3)nc3cc(-c4cccc(F)c4)nn23)CC1 | ? | 12µM* | -4% | 22%
SMILES | Pf growth 96h | Pf growth 48h | SARS PLP yeast | AMA1 RON2 block
COc1ccccc1N(C(=O)c1cncc(Br)c1)c1nc(-c2ccc(C)cc2)cs1 | 7.4µM* | ? | 5% | -14%
COc1cccc(N(CC(=O)N2CCN(C)CC2)S(=O)(=O)c2ccccc2)c1 | ? | 13% | 7% | 4%
CC1(C)C(=O)OC(c2cccn2-c2ccc([N+](=O)[O-])cc2)C(C)(C)C1=O (configuration not stated) | 4% | 7% | -15% | 0%
CCOc1ccc(NC(=O)CN(C)C(=O)c2cccnc2Sc2ccc(C)cc2C)cc1OCC | · | · | · | 8%[11.6 µM]
O=C(c1cnn2c(C(F)F)cc(-c3ccccc3)nc12)N1CCCCC1c1cccnc1 (configuration not stated) | ? | 1.7µM* | 0% | 5%
CCCCCCCN1N=C(C)C(C(=O)c2ccccc2)C1=O (configuration not stated) | 36% | · | 10µM* | 57%
CCC(=C(c1ccc(OC)cc1)c1ccc(OC)cc1)c1cn(CC(O)CN2CCN(C)CC2)c2ccccc12 (configuration not stated) | · | 9.3µM* | -39% | ?
COC(=O)c1cc(S(=O)(=O)NCC2CCN(Cc3ccccc3F)CC2)c[nH]1 | 27% | 15% | 2% | 9%
O=C(Nc1ccon1)Nc1ccccc1C(F)(F)F | -2% | -26% | -5% | 18%
CC(=O)c1cc(-c2ccccc2)n(CC(=O)NC(C)(C)C)c1C | 13µM* | 0% | 1% | -2%
O=C(O)Cc1ccc(NC(=O)c2ccc(NC(=O)C3CC3)cc2)cc1 | 5.9µM* | -19% | 3% | 0%
COc1cccc(-c2nnn(C/C(N)=N/O)n2)c1 | 2.3µM* | 58% | -5% | 19%
CCc1ccccc1NC(=O)N[C@@H](C)C(=O)O | 9.3µM* | 7% | 3% | 7%
O=C(O)c1cccc(N2C(=O)C3CC=C(Cl)CC3C2=O)c1 (configuration not stated) | 10µM* | · | 5% | -3%
CCCCN(C(=O)CSc1nnc(-c2ccc(Cl)cc2)o1)c1c(N)n(CC(C)C)c(=O)[nH]c1=O | ? | 13µM* | -2% | -12%[11.6 µM]
O=C(Cn1cc2c(n1)CCCC2)NCc1cccs1 | 5.2µM* | · | 17% | 0%
NC(=O)C1CCN(S(=O)(=O)c2cc3c4c(c2)CCN4C(=O)CC3)CC1 | -9% | ? | -1% | -6%
CC(C)(C)c1ccc(CS(=O)(=O)CC2(O)CCN(C(=O)c3cccc(C(F)(F)F)c3)CC2)cc1 | 34% | 18% | -4% | -8%
O=C1N(Cc2cccc(Cl)c2)C[C@@H]2C[C@@H](c3ccsc3)N3CCC[C@@]123 | 5% | 8.3µM* | 1% | -4%
Cc1ccccc1NC(=S)NCc1ccc2c(c1)cc(C)n2C | -21% | 26% | 6% | 53%
COc1ccc(CNC(=O)c2[nH]c(C(F)(F)F)nc2-c2ccccc2)cc1OC | · | · | · | -1%
Cc1c(NC(=O)CSc2nncn2-c2ccccc2)c(=O)n(-c2ccccc2)n1C | 43% | 7% | -3% | -5%
O=C(NC(=O)c1ccc(F)cc1F)Nc1ccc(Cl)cc1 | 165% | 5.2µM* | -5% | -6%
O=C(c1ccccc1)N1CCCC(c2nc3c(nnn3Cc3ccccc3)c(=O)[nH]2)C1 (configuration not stated) | 39% | 13µM* | -2% | 33%
